Inconclusive results are not listed. Activity calls are given as the source filed them. How the source made its calls, unless noted: active means hit-call score of the fitted dose curve at least 0.9, where 1 is the maximum; inactive means score below 0.9.
Tests used:
[1] = target: Paired box protein Pax-6 (Homo sapiens) (UniProt P26367); assay: ATG_Pax6_CIS: Attagene CIS-FACTORIAL HepG2 Assay for human Paired Box 6 (PAX6) (AID 2282956); conditions: HepG2 CIS-FACTORIAL PAX6 reporter transcription, RNA readout; actives raise or lower the signal
Paired box protein Pax-6 (Homo sapiens), sequence (P26367 whole entry, looked up): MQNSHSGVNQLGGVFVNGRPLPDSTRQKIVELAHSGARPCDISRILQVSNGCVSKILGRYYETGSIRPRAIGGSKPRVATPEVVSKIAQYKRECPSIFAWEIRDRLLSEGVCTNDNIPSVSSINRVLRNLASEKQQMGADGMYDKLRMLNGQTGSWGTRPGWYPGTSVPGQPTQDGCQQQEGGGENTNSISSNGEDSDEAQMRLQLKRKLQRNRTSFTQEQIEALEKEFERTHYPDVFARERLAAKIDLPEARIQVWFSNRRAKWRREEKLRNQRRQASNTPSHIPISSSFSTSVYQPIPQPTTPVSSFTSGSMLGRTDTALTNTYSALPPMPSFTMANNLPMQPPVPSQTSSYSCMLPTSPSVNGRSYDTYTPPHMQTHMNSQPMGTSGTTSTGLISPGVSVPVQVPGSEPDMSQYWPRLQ
Method in brief: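 Multiplexed cis-reporter HepG2 system; 24 h treatment; reporter mRNA read by RT-PCR/CE fluorescence; bidirectional fit vs DMSO.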

[2] = ATG_PXRE_CIS: Attagene CIS-FACTORIAL HepG2 Assay for human Pregnane X Receptor Element (PXRE) (AID 2282957); conditions: HepG2 Attagene CIS-FACTORIAL PXRE reporter, mRNA; actives raise or lower the signal
Method in brief: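 Cells: HepG2, transiently transfected reporter units under cis promoter control. Exposure: 24 h. Detection: reporter mRNA via RT-PCR/CE fluorescence; bidirectional fitting, DMSO-referenced.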

[3] = ATG_Sox_CIS: Attagene CIS-FACTORIAL HepG2 Assay for human SRY-box transcription factor (SOX) (AID 2282960); conditions: HepG2 Attagene cis-factorial SOX reporter, mRNA; actives raise or lower the signal
Method in brief: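 Transient MRTU transfection of HepG2; 24 h compound incubation; TriZol RNA, oligo(dT) RT, PCR, 6-FAM primer extension, HpaI cut, CE. Bidirectional fit, DMSO = baseline.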

[4] = target: Transcription factor Sp1 (Homo sapiens) (UniProt P08047); assay: ATG_Sp1_CIS: Attagene CIS-FACTORIAL HepG2 Assay for human Specificity Protein 1 (Sp1) (AID 2282961); conditions: HepG2 Sp1 cis-reporter transcription, actives raise or lower the signal
Transcription factor Sp1 (Homo sapiens), sequence (P08047 whole entry, looked up): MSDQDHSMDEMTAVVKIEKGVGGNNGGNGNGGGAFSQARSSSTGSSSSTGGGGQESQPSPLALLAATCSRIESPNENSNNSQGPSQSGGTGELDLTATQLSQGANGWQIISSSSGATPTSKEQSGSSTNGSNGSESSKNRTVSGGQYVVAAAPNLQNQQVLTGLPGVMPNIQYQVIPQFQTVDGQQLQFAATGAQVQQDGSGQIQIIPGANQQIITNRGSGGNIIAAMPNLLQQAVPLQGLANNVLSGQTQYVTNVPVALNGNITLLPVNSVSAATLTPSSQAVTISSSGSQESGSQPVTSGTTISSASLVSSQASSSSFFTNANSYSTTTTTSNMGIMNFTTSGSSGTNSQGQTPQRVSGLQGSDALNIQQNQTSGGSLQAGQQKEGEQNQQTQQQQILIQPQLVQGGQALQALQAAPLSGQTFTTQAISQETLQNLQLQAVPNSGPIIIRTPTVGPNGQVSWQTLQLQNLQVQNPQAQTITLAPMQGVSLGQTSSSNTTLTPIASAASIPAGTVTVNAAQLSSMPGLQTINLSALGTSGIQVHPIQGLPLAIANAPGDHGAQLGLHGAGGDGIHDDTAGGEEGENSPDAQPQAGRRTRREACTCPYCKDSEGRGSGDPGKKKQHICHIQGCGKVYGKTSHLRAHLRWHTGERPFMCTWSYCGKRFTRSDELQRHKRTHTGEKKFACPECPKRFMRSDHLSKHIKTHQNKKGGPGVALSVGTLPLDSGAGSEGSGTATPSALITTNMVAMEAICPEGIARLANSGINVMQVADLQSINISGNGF
Method in brief: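 Endogenous Sp1 activity was gauged in human liver HepG2 cells bearing transfected reporter units under a cis-regulating promoter. After 24 h dosing, reporter mRNA was quantified by RT-PCR with capillary electrophoresis, and activity fitted bidirectionally versus DMSO.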

[5] = ATG_SREBP_CIS: Attagene CIS-FACTORIAL HepG2 Assay for human Sterol Regulatory Element Binding (SREBP) (AID 2282962); conditions: HepG2 Attagene cis-factorial SREBP reporter, mRNA; actives raise or lower the signal
Method in brief: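 mRNA induction of transfected cis-promoter reporters in HepG2 cells, 24 h post-dose. Detection: RT-PCR with 6-FAM-labelled products, HpaI digest, capillary electrophoresis. DMSO served as negative control and baseline.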

[6] = target: Signal transducer and activator of transcription 3 (Homo sapiens) (UniProt P40763); assay: ATG_STAT3_CIS: Attagene CIS-FACTORIAL HepG2 Assay for human Signal Transducer and Activator of Transcription 3 (STAT3) (AID 2282963); conditions: HepG2, Attagene cis-factorial STAT3 reporter transcription; actives raise or lower the signal
Signal transducer and activator of transcription 3 (Homo sapiens), sequence (P40763 whole entry, looked up): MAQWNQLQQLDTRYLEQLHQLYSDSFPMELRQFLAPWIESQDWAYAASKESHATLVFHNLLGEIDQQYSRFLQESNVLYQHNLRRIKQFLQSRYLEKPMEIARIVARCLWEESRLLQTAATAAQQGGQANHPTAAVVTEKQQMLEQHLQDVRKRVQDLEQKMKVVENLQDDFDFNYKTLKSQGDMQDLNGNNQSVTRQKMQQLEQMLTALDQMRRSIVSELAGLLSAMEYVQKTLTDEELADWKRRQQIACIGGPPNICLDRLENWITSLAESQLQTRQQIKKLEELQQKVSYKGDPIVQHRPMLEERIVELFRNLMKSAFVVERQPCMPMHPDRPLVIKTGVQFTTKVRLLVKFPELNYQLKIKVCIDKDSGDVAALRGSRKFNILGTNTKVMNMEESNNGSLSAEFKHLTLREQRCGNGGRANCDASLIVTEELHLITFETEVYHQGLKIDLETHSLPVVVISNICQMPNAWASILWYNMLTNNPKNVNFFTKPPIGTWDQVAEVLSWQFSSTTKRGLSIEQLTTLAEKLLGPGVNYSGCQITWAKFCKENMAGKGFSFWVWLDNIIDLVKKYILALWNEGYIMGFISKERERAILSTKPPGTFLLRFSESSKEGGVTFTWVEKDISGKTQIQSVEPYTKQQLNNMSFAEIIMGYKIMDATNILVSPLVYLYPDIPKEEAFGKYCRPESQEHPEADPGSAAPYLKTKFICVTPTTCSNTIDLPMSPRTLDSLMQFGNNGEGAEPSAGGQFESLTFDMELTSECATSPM
Method in brief: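 HepG2 cells transiently transfected with cis-element-driven multiple reporter transcription units; after 24 h chemical exposure, reporter mRNA measured by RT-PCR, 6-FAM primer-extension labelling, HpaI digestion and capillary electrophoresis. Bidirectional fitting versus DMSO baseline.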

[7] = ATG_TA_CIS: Attagene CIS-FACTORIAL HepG2 Assay for human TA Basal Promoter (AID 2282964); conditions: HepG2 Attagene CIS-factorial TA basal promoter reporter; actives raise or lower the signal
Method in brief: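 Background-control readout: TA basal promoter reporter mRNA, fitted in both directions relative to DMSO. Measured by RT-PCR and capillary electrophoresis 24 hours after treating HepG2 human liver cells transiently carrying multiplexed cis-regulated reporter constructs.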

[8] = ATG_TCF_b_cat_CIS: Attagene CIS-FACTORIAL HepG2 Assay for human T-Cell-Factor with beta-catenin (TCF/b-cat) (AID 2282965); conditions: HepG2 TCF/beta-catenin cis-reporter transcription, actives raise or lower the signal
Method in brief: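 HepG2 cells transiently transfected with multiple cis-promoter-regulated reporter transcription units, so endogenous transcription factor activity is measured. Reporter mRNA read 24 hours after dosing by RT-PCR, fluorescent labelling and capillary electrophoresis; bidirectional fitting against DMSO.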

[9] = ATG_TAL_CIS: Attagene CIS-FACTORIAL HepG2 Assay for human TAL Basal Promoter (AID 2282966); conditions: HepG2 Attagene cis-factorial TAL promoter reporter; actives raise or lower the signal;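 further: background control endpoint measuring basal TAL promoter reporter mRNA not a specific factor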
Method in brief: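 RT-PCR plus capillary electrophoresis quantifies reporter mRNA induction in transiently transfected HepG2 cells after 24 h chemical treatment. DMSO serves as negative control and baseline for bidirectional fitting.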

[10] = ATG_TGFb_CIS: Attagene CIS-FACTORIAL HepG2 Assay for human Transforming Growth Factor (TGF) (AID 2282967); conditions: HepG2 Attagene CIS TGFb reporter, mRNA transcription; actives raise or lower the signal
Method in brief: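 Endogenous TGFB1-linked transcription factor activity read as reporter mRNA via RT-PCR and capillary electrophoresis, 24 h after dosing transiently transfected HepG2 cells. Gain or loss of signal fitted relative to DMSO.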

[11] = ATG_VDRE_CIS: Attagene CIS-FACTORIAL HepG2 Assay for human Vitamin D Receptor Element (VDRE) (AID 2282968); conditions: HepG2 VDRE cis-reporter transcription, actives raise or lower the signal
Method in brief: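 HepG2 cells transiently transfected with cis-element reporter units, dosed 24 h; reporter mRNA measured by RT-PCR, 6-FAM labeling, HpaI digestion and capillary electrophoresis. Activity fitted bidirectionally against DMSO baseline.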

[12] = target: Nuclear receptor subfamily 1 group I member 3 (Homo sapiens) (UniProt Q14994); assay: ATG_CAR_TRANS: Attagene TRANS-FACTORIAL HepG2 Assay for human Constitutive Androstane Receptor (CAR) (AID 2282969; active means hit-call score of the fitted dose curve at least 0.9, where 1 is the maximum;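 further: activators raise reporter mRNA above DMSO so AC50 marks induction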); conditions: HepG2 Attagene TRANS-FACTORIAL CAR reporter
Nuclear receptor subfamily 1 group I member 3 (Homo sapiens), sequence (Q14994 whole entry, looked up, the tested form may be a part): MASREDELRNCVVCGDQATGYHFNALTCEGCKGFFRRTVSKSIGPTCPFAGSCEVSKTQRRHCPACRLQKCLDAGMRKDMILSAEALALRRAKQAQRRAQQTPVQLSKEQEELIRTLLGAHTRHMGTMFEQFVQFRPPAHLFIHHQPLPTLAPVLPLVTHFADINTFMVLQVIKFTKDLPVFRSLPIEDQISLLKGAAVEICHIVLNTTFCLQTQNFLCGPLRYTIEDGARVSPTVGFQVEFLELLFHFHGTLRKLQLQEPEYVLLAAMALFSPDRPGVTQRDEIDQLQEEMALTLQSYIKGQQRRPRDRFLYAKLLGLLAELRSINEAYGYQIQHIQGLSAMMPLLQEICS
Method in brief: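 HepG2 cells transiently transfected with multiplexed GAL4-UAS reporter units expressing chimeric NR-Gal4 proteins; compound exposure 24 h. Reporter mRNA measured by RT-PCR, 6-FAM labelling, HpaI digestion and capillary electrophoresis; gain-of-signal fitted against DMSO baseline.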

[13] = target: X-box-binding protein 1 (Homo sapiens) (UniProt P17861); assay: ATG_Xbp1_CIS: Attagene CIS-FACTORIAL HepG2 Assay for human X-box Binding Protein 1 (XBP1) (AID 2282972); conditions: HepG2 XBP1 cis-element reporter, Attagene multiplex; actives raise or lower the signal
X-box-binding protein 1 (Homo sapiens), sequence (P17861 whole entry, looked up, the tested form may be a part): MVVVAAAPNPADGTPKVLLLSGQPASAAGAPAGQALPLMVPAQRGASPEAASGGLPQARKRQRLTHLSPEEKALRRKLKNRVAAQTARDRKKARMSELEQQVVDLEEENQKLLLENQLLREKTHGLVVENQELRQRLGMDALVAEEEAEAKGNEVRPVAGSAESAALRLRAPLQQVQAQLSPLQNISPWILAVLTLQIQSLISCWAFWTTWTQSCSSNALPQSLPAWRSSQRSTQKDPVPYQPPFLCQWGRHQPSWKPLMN
Method in brief: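 Fluorescence-labelled cDNA fragments from reporter transcripts, separated by capillary electrophoresis, give the signal. Source: HepG2 cells transfected with promoter-driven reporter units, harvested 24 h post-dose. DMSO served as reference for bidirectional curve fitting.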

[14] = ATG_M_19_TRANS: Attagene TRANS-FACTORIAL HepG2 Assay for M19 Transcription Factor (Internal Marker) (AID 2282974; active means hit-call score of the fitted dose curve at least 0.9, where 1 is the maximum); conditions: HepG2 Attagene TRANS-FACTORIAL M19 internal marker reporter
Method in brief: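 Cells: human HepG2, transiently transfected with multiplexed reporter transcription units. Exposure: 24 h. Detection: RT-PCR of reporter mRNA with capillary electrophoresis. Analysis: gain-of-signal vs DMSO.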

[15] = target: Estrogen-related receptor gamma (Homo sapiens) (UniProt P62508); assay: ATG_ERRg_TRANS: Attagene TRANS-FACTORIAL HepG2 Assay for human Estrogen-Related Receptor gamma (ERRg) (AID 2282977; active means hit-call score of the fitted dose curve at least 0.9, where 1 is the maximum;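 further: hits increase reporter signal over DMSO so potencies reflect activators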); conditions: HepG2 Attagene TRANS reporter, ERRg transactivation
Estrogen-related receptor gamma (Homo sapiens), sequence (P62508 whole entry, looked up, the tested form may be a part): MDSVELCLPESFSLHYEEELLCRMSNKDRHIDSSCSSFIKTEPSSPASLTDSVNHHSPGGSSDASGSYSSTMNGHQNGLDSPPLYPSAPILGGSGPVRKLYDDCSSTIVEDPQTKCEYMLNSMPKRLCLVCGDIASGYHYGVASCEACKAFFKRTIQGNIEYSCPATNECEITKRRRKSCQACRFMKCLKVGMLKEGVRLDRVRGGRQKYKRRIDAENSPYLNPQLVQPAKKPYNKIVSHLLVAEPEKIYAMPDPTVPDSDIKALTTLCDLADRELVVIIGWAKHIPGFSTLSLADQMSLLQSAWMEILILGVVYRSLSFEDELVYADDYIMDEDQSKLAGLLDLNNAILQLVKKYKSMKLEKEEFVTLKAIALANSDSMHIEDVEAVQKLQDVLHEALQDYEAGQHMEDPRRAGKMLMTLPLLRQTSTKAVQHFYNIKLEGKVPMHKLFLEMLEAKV
Method in brief: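 HepG2 cells transiently transfected with multiplexed GAL4-UAS reporter units and chimeric NR-Gal4 constructs were exposed to test chemicals for 24 h. Reporter mRNA was measured by RT-PCR, 6-FAM primer extension, HpaI digestion and capillary electrophoresis; gain-of-signal versus DMSO.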

[16] = ATG_RORE_CIS: Attagene CIS-FACTORIAL HepG2 Assay for human RAR-related Orphan Receptor Element (RORE) (AID 2282959); conditions: HepG2 Attagene cis-factorial RORE reporter, mRNA; actives raise or lower the signal
Method in brief: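 Cells were HepG2 carrying transfected cis-regulated reporter constructs, dosed for 24 hours. Total RNA was reverse-transcribed and reporter cDNA amplified, fluorescently labeled and sized by capillary electrophoresis. Activity was fitted bidirectionally relative to DMSO.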

[17] = target: Steroid hormone receptor ERR1 (Homo sapiens) (UniProt P11474); assay: ATG_ERRa_TRANS: Attagene TRANS-FACTORIAL HepG2 Assay for human Estrogen-Related Receptor alpha (ERRa) (AID 2282971; active means hit-call score of the fitted dose curve at least 0.9, where 1 is the maximum); conditions: HepG2 Attagene TRANS reporter, ERRa transactivation
Steroid hormone receptor ERR1 (Homo sapiens), sequence (P11474 whole entry, looked up, the tested form may be a part): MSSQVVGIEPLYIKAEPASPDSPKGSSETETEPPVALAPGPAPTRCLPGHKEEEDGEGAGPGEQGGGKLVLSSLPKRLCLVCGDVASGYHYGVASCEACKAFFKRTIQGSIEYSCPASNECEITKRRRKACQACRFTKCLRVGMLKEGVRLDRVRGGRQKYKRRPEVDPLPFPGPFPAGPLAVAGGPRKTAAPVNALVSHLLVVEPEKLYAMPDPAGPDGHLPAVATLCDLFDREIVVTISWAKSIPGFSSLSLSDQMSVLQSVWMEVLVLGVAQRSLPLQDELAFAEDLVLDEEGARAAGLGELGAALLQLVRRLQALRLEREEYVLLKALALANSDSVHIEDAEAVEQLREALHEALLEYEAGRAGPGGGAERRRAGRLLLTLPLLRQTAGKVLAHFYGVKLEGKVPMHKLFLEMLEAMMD
Method in brief: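 Reporter transcripts from ERRa-Gal4 chimera activity measured in transiently transfected human HepG2 cells 24 hours after dosing, using RT-PCR with 6-FAM primer extension, HpaI digestion and capillary electrophoresis; DMSO is baseline.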

[18] = ATG_GAL4_TRANS: Attagene TRANS-FACTORIAL HepG2 Assay for GAL4 (Internal Marker) (AID 2282976; active means hit-call score of the fitted dose curve at least 0.9, where 1 is the maximum); conditions: HepG2 Attagene TRANS GAL4 internal marker reporter
Method in brief: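 In transfected human HepG2 liver cells dosed 24 h, GAL4 reporter mRNA serves as a baseline marker. Detection by RT-PCR with fluorescent capillary electrophoresis, activity fitted upward relative to DMSO.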

Measured: AC50

CCCCCCCC/C=C\CCCCCCCC(=O)OCC
not listed: [16] | [17] | [18]
inactive: all other assays above

C=C(C)C1CC=C(C)C(=O)C1 (stereo not drawn)
active: [2] 33.4 µM
not listed: [5] | [8] | [12] | [14] | [15] | [17] | [18]
inactive: all other assays above

CCCCCCCCCC(C)C=O (stereo not drawn)
active: [2] 51.1 µM
not listed: [8] | [12] | [15] | [16] | [17] | [18]
inactive: all other assays above

CCCCOC(=O)CCCCCCCC(=O)OCCCC
active: [8] 128 µM
not listed: [5] | [12] | [14]
inactive: all other assays above

C=CCCC(=O)/C=C/C1C(C)=CCCC1(C)C (stereo not drawn)
active: [2] 1.18 µM | [5] 100 µM | [11] 2.44 µM
not listed: [7] | [14] | [15] | [16] | [17] | [18]
inactive: all other assays above

CC(C)c1ccccc1O
active: [2] 81.1 µM
not listed: [12] | [15] | [16] | [17] | [18]
inactive: all other assays above

COCCOC(=O)c1ccccc1C(=O)OCCOC
active: [2] 120 µM
not listed: [4] | [8] | [15] | [17]
inactive: all other assays above

C=C(C)C(=O)OCCOCCOCCOC(=O)C(=C)C
active: [2] 54.8 µM
not listed: [5] | [12] | [15] | [17]
inactive: all other assays above

CCCCCCCCCC(=O)OC
not listed: [4] | [11] | [12] | [15] | [17] | [18]
inactive: all other assays above
